This passage reports Potency results from PubChem BioAssay (Tox21).

Inconclusive results are not listed. Entries that show only a call come without a potency. Calls of active or inactive are those of the source. The call rests on the fitted dose curve.

A short description of this test: p53 small molecule agonists, cell-based qHTS assay with rat liver microsomes (AID 1963578). A digest of the protocol: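 Each plate received p53RE-bla cells, then compound, then rat liver microsomes and NADPH (both 0.5 mg/mL final). Plates were held 16 h at 37 C, and beta-lactamase activity was detected with LiveBLAzer over 2 h.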
In general terms: In qHTS, concentration-response curves come from the screen itself.

With `Cc1ncc([N+](=O)[O-])n1C`, the Potency entry is “inactive”.
As for `N[C@@H](Cc1cc(I)c(Oc2ccc(O)c(I)c2)c(I)c1)C(=O)O`, the Potency result is “inactive”.
The same measure for `Nc1ccc(S(=O)(=O)c2ccc(N)cc2)cc1`: “inactive”.
For `C=CCc1ccc(O)c(OC)c1`, the Potency entry is “inactive”.
On to `CCN=c1cc2oc3cc(NCC)c(C)cc3c(-c3ccccc3C(=O)OCC)c-2cc1C`, for which the Potency entry was “inactive”.
Under `O=S(=O)(O)c1ccc2nc(-c3ccccc3)[nH]c2c1` stands “inactive”.
Under `CC12CCC(CC1)C(C)(C)O2` stands “inactive”; under `C[Si](C)(C)N[Si](C)(C)C`, “inactive”.
The same measure for `Cc1ccc(C)c(O)c1`: “inactive”; for `O=c1n(CC2CO2)c(=O)n(CC2CO2)c(=O)n1CC1CO1` (stereo unspecified): “inactive”.
Turning to `CCCOC(=O)c1cc(O)c(O)c(O)c1`, the Potency result was “inactive”.
Under `NC(=O)NC1NC(=O)NC1=O` (stereo unspecified) stands “inactive”; under `CC(C)(Oc1ccc(Cl)cc1)C(=O)O`, “inactive”; under `COc1cc([C@@H]2c3cc4c(cc3[C@H](O)[C@H]3COC(=O)[C@H]23)OCO4)cc(OC)c1OC`, “inactive”.
The same measure for `Nc1cc(Cl)c(-c2cc(Cl)c(N)cc2Cl)cc1Cl`: “inactive”.
The same measure for `CC(=O)Oc1c(C)c(C)c2c(c1C)CC[C@@](C)(CCC[C@H](C)CCC[C@H](C)CCCC(C)C)O2`: “inactive”; for `CCCCCC/C=C/CCCCCCCC(=O)O`: “inactive”; for `C[C@]12CC[C@@H]3c4ccc(O)cc4CC[C@H]3[C@@H]1CC[C@@H]2O`: “inactive”.
For `Cc1cn([C@H]2C[C@H](N=[N+]=[N-])[C@@H](CO)O2)c(=O)[nH]c1=O`, the Potency result is “inactive”.
The same measure for `Cc1cc(Cc2cc(C)cc(C(C)(C)C)c2O)c(O)c(C(C)(C)C)c1`: “inactive”; for `CC(=O)CC(=O)N(C)C`: “inactive”; for `CC(=O)C(C)C`: “inactive”.
Under `CCCOC(=O)NCCCN(C)C` stands “inactive”; under `O=C(O)c1ccc(O)cc1`, “inactive”.
The same measure for `c1cnc2c(c1)ccc1cccnc12`: “inactive”; for `C[N+](C)(C)CCCCCC[N+](C)(C)C`: “inactive”.
Turning to `CC1(C)NC(=O)N(c2ccc([N+](=O)[O-])c(C(F)(F)F)c2)C1=O`, the Potency entry is “inactive”.
The same measure for `Cn1c([N+](=O)[O-])cnc1COC(N)=O`: “inactive”; for `Oc1c(Cl)cc(Cl)c(Cl)c1Cc1c(O)c(Cl)cc(Cl)c1Cl`: “inactive”.
Under `Cc1cccc(O)c1` stands “inactive”.
Under `O=C1CCc2ccccc2O1` stands “inactive”.
In the case of `CC(=O)OCc1ccc2c(c1)OCO2`, the Potency result was “inactive”.
Under `COC(=O)c1ccccc1O` stands “inactive”.
Consider `CC(=O)C(=O)O`, for which the Potency entry is “inactive”.
In the case of `CCCCC/C=C\C/C=C\CCCCCCCC(=O)OC`, the Potency result is “inactive”.
With `O=c1ccc2ccccc2o1`, the Potency entry is “inactive”.
The same measure for `COc1ccccc1OCC(O)CO` (stereo unspecified): “inactive”; for `Cc1ccc(N)c(S(=O)(=O)O)c1`: “inactive”.
Under `C=C(CC(=O)O)C(=O)O` stands “inactive”; under `CCCCCCCCCCCCCC(=O)O`, “inactive”.
In the case of `COC(=O)[C@H]1[C@H]2C[C@@H]3c4[nH]c5cc(OC)ccc5c4CCN3C[C@H]2C[C@@H](OC(=O)c2cc(OC)c(OC)c(OC)c2)[C@@H]1OC`, the Potency entry was “inactive”.
The same measure for `COCCOC(=O)c1ccccc1C(=O)OCCOC`: “inactive”; for `COC(=O)CCC(=O)OC`: “inactive”; for `c1ccc(OCCOc2ccccc2)cc1`: “inactive”.
As for `COc1ccc2c(c1)c(CC(=O)O)c(C)n2C(=O)c1ccc(Cl)cc1`, the Potency result is “inactive”.
Under `O=C(O)c1ccc2c(c1)C(=O)OC2=O` stands “inactive”.
For `CCn1c2ccccc2c2cc(N)ccc21`, the Potency entry is “inactive”.
The same measure for `CCCCCCCCOc1ccc(C(=O)c2ccccc2)c(O)c1`: “inactive”; for `CN(C)CCC(c1ccccc1)c1ccccn1` (stereo unspecified): “inactive”.
Take `CC(C)(N)CO`: the Potency result is “inactive”.
Under `CCCCOCCOCCSC#N` stands “inactive”.
